{
  "source": "PubChem BioAssay AID463173",
  "about": "(ICCB-Longwood Screening Facility, Harvard Medical School, 2010)",
  "note": "About 4,300 (8.3%) of roughly 52,000 compounds were called active. What follows is part of a selection rich in actives, with near analogues and random picks from the rest. Unmarked numbers belong to inactive results. Cut-off read from the data, not from the text of the source: active = survival mostly below about 52% (no sharp cut-off); inactive = mostly above about 56%.",
  "data": [
    {"test_system": "DeltatarO mutant", "experiment": "growth inhibition of S. aureus wild type versus tarO mutant, primary screen, teichoic acid synthesis inhibitors, RN4220, OD600 (AID 463173)", "conditions": "OD600, 18 h, active compounds read low, screened at 18.75 µg/mL (by protocol)", "values": [
      {"smiles": "Cc1ccccc1NC(=O)Nc1nnc(N(C)Cc2ccccc2)s1", "survival": "85%"},
      {"smiles": "COc1ccccc1CNC(=O)c1ccc2c(c1)nc(C)n2-c1cccc(C)c1", "survival": "74%"},
      {"smiles": "CCOc1ccc(-c2nonc2NC(=O)c2oc3ccc(Cl)cc3c2C)cc1", "survival": "64%"},
      {"smiles": "Cc1ccc(CNC(=O)NC2COc3ccccc3C2)cc1", "note": "(stereo not given)", "survival": "107%"},
      {"smiles": "Cc1cccc(NC(=O)C(=O)NCCc2sc(-c3ccccc3)nc2C)c1C", "survival": "79%"},
      {"smiles": "COc1cc(C(=O)Nc2ccc3oc(-c4ccccc4)nc3c2)cc(OC)c1OC", "survival": "51%"},
      {"smiles": "COc1ccc(/C=C/C(=O)Nc2sc3c(c2C(N)=O)CCCC3)cc1", "survival": "58%"},
      {"smiles": "Cc1ccc2[nH]c(=O)c3cc(C(=O)N(CCCOC(C)C)Cc4ccco4)sc3c2c1", "survival": "56% (active)"},
      {"smiles": "Cc1cn2c(=O)cc(COC(=O)c3cccc(NC(=O)c4ccc(C(C)(C)C)cc4)c3)nc2s1", "survival": "103%"},
      {"smiles": "Clc1ccc2nc(NCc3ccccc3)c3nncn3c2c1", "survival": "96%"},
      {"smiles": "Cc1ccc2cc(CN(CCN(C)C)C(=O)NC3CCCCC3)c(=O)[nH]c2c1", "survival": "101%"},
      {"smiles": "CCOc1ccc(NC(=O)c2oc3ccccc3c2NC(=O)c2c(F)cccc2F)cc1", "survival": "91%"},
      {"smiles": "Cc1cccc(-n2c(SCc3nc(-c4ccccc4C)no3)nnc2-c2ccccc2)c1", "survival": "74%"},
      {"smiles": "Cc1cccc(OCC(=O)NCCc2nc3ccccc3[nH]2)c1C", "survival": "79%"},
      {"smiles": "COc1cccc(NC(=O)C(Cc2ccccc2)NS(=O)(=O)c2ccc3c(c2)c(=O)n(C)c(=O)n3C)c1", "note": "(stereo not given)", "survival": "79%"},
      {"smiles": "Cc1cccc(NC(=O)CSc2nnc3scc(-c4ccccc4)n23)c1", "survival": "40% (active)"},
      {"smiles": "CCOC(=O)c1c(NC(=O)COc2ccc(C)cc2C(C)(C)C)sc2c1CCC(C)C2", "note": "(stereo not given)", "survival": "55%"},
      {"smiles": "CCC(CC)c1nn2c(=O)cc(COc3ccc(NC(=O)c4ccccc4Cl)cc3)nc2s1", "survival": "94%"},
      {"smiles": "CCc1ccc(S(=O)(=O)c2cn(CC)c3cc(N4CCCCC4)c(F)cc3c2=O)cc1", "survival": "83%"},
      {"smiles": "COc1ccccc1-c1nnc(C2CCN(S(=O)(=O)c3ccccc3)CC2)o1", "survival": "84%"},
      {"smiles": "Cc1cccc(-c2nc(CCNC(=O)c3ccco3)cs2)c1", "survival": "-5% (active)"},
      {"smiles": "CC(C)Oc1ccc(CNC(=O)c2ccc3nc(SCc4ccc(F)cc4)n(C)c3c2)cc1", "survival": "101%"},
      {"smiles": "Oc1ccc(NCc2ccccc2OCc2ccccc2)cc1", "survival": "61%"},
      {"smiles": "CCN(c1ccccc1)S(=O)(=O)c1nnc(NC(=O)c2ccccc2)s1", "survival": "38% (active)"},
      {"smiles": "COc1ccc(N2CCN(C(=O)c3cc4c(=O)oc5ccc(C)cc5c4s3)CC2)cc1", "survival": "111%"},
      {"smiles": "O=C(CSc1nc2ncccc2o1)Nc1ccc(Cl)cc1F", "survival": "70%"},
      {"smiles": "CC1CCc2c(sc(NC(=O)c3cc4nc(-c5ccc(Cl)cc5)cc(C(F)(F)F)n4n3)c2C#N)C1", "note": "(stereo not given)", "survival": "91%"},
      {"smiles": "Cc1c(Cl)cccc1-n1ncc(C(=O)N2CCc3ccccc3C2)c1C1CCN(C(=O)OC(C)(C)C)CC1", "survival": "85%"},
      {"smiles": "COc1ccc(C(=O)NCC(c2cccnc2)N2CCc3ccccc32)cc1OC", "note": "(stereo not given)", "survival": "57%"},
      {"smiles": "Cc1ccc(S(=O)Cc2ccc(C(=O)NC3CCCCCC3)o2)cc1", "note": "(stereo not given)", "survival": "121%"},
      {"smiles": "COc1ccc(C(C(=O)Nc2ccc(C(C)C)cc2)N(C)C(=O)Cc2cccs2)cc1", "note": "(stereo not given)", "survival": "127%"},
      {"smiles": "Cc1cc(C)c2c(CC(=O)N(Cc3ccc(Cl)cc3)Cc3ccco3)coc2c1", "survival": "57%"},
      {"smiles": "CCc1ccccc1NC(=O)Cn1c(=O)ccc2cc(S(=O)(=O)N3CCC(C)CC3)ccc21", "survival": "92%"},
      {"smiles": "Cc1ccccc1C(=O)NCC(c1cccnc1)N1CCc2ccccc21", "note": "(stereo not given)", "survival": "44% (active)"},
      {"smiles": "COc1ccc(CCN2C(=O)N(c3ccc(F)cc3)C(=O)C2CC(=O)Nc2ccc(F)c(F)c2)cc1", "note": "(stereo not given)", "survival": "61%"},
      {"smiles": "CSc1ncc(C(=O)Nc2ccccc2C(=O)c2ccccc2)c(C)n1", "survival": "64%"},
      {"smiles": "CCc1nnc(NC(=O)c2nc(SCc3ccc(F)cc3)ncc2Cl)s1", "survival": "29% (active)"},
      {"smiles": "CC(=O)Nc1ccc(NC(=O)CCSCCc2ccccn2)cc1", "survival": "135%"},
      {"smiles": "COc1ccc(-c2nnc(SCc3nnc(-c4ccccc4)o3)o2)cc1OC", "survival": "73%"},
      {"smiles": "CCN(CCCNC(=O)c1cc2cc3cc(OC)ccc3nc2s1)c1cccc(C)c1", "survival": "46% (active)"},
      {"smiles": "CC1CCN(C(=O)c2ccc3c(c2)N(Cc2ccccc2F)C(=O)c2ccccc2S3(=O)=O)CC1", "survival": "80%"},
      {"smiles": "CC1=C(C)CC(C(=O)Nc2ccc(NC(=O)NC3CCCCC3)cc2)C(C(=O)O)C1", "note": "(stereo not given)", "survival": "81%"},
      {"smiles": "CCn1c(=O)cc(OCC(=O)N(C)c2cc(Cl)ccc2C)c2ccccc21", "survival": "55% (active)"},
      {"smiles": "O=C(CSc1cn(CC(=O)N2CCCCC2)c2ccccc12)NCc1ccc(F)cc1", "survival": "70%"},
      {"smiles": "COc1ccc(Cl)cc1Nc1ccc2cc(S(=O)(=O)N3CCCCC3)ccc2n1", "survival": "83%"},
      {"smiles": "CCOc1cccc(NC(=O)CSc2ncc(-c3ccc(Cl)cc3)[nH]2)c1", "survival": "39% (active)"},
      {"smiles": "CCN(CC)CCCNC(=O)CCc1c(C)n(CC)c2cc(-c3ccccc3OC)nn2c1=O", "survival": "92%"},
      {"smiles": "Cc1ccccc1-n1nc(CO)c(C(=O)NCCc2ccccc2)n1", "survival": "86%"},
      {"smiles": "COc1ccccc1N1CCN(S(=O)(=O)c2c(C)sc3ncn(CC(=O)N(C)c4ccc(C(C)C)cc4)c(=O)c23)CC1", "survival": "67%"},
      {"smiles": "CSc1cccc(NC(=O)C2CCCN(S(=O)(=O)c3ccc4c(c3)CCCN4C(C)=O)C2)c1", "note": "(stereo not given)", "survival": "71%"},
      {"smiles": "COc1ccc(NC(=O)c2ccco2)cc1NC(=O)c1cc(OC)c(OC)c(OC)c1", "survival": "71%"},
      {"smiles": "Cc1ccccc1NC(=O)c1c(NC(=O)C(C)Oc2cccc(Cl)c2)sc2c1CCCC2", "note": "(stereo not given)", "survival": "40% (active)"},
      {"smiles": "O=C(COc1ccccc1Cl)Nc1ccc2oc(-c3ccccc3F)nc2c1", "survival": "67% (active)"},
      {"smiles": "Cn1c(C(=O)N(Cc2ccccc2)C(C)(C)C)cc2sccc21", "survival": "109%"},
      {"smiles": "CCCN1CCN(c2ncc3c(n2)CCN(Cc2ccc(OC)c(OC)c2OC)C3)CC1", "survival": "83%"},
      {"smiles": "COc1cc2c(cc1OC)C(COc1ccccc1OC)N(C(=O)COc1ccc(Cl)cc1)CC2", "note": "(stereo not given)", "survival": "47% (active)"},
      {"smiles": "COc1cc(CN(C(=O)Nc2cccc(Cl)c2)c2ccccn2)cc(OC)c1OC", "survival": "68%"},
      {"smiles": "Cc1ccc(-n2nc(C)c3nc(CCC(=O)Nc4ccc(F)cc4)c(=O)n(C)c32)cc1", "survival": "73%"},
      {"smiles": "CCc1ccc2oc(-c3ccc(C)c(NC(=O)Cc4ccccc4)c3)nc2c1", "survival": "145%"},
      {"smiles": "Cc1ccccc1C(=O)Nc1sc2c(c1C(=O)N1CCC(C)CC1)CCC(C)C2", "note": "(stereo not given)", "survival": "-3% (active)"},
      {"smiles": "O=C(CSc1nc2ccccc2n1Cc1ccccc1)Nc1ccccn1", "survival": "81%"},
      {"smiles": "Cc1c(C(=O)NCCN(C)C)sc2nc3n(c(=O)c12)CCC3", "survival": "87%"},
      {"smiles": "CCOC(=O)c1ccccc1NC(=O)c1cnc(N2CCOCC2)c2ccccc12", "survival": "90%"},
      {"smiles": "COc1ccccc1NC(=O)Cn1c(=O)n(Cc2ccco2)c(=O)c2oc3ccccc3c21", "survival": "67%"},
      {"smiles": "COc1ccc(Nc2nc(Nc3ccc(OC)cc3OC)nc(N3CCOCC3)n2)c(OC)c1", "survival": "14% (active)"},
      {"smiles": "O=C(NCc1ccccc1)c1nc(S(=O)(=O)Cc2ccc(F)cc2)ncc1Cl", "survival": "-6% (active)"},
      {"smiles": "CCOc1ccccc1NC(=O)Cn1c(=O)ccc2cc(S(=O)(=O)N3CCCC3)ccc21", "survival": "0% (active)"},
      {"smiles": "CC(Oc1ccccc1F)C(=O)NCC1(N2CCOCC2)CCCCC1", "note": "(stereo not given)", "survival": "61%"},
      {"smiles": "CCc1ccc(-c2nc3cc(NC(=O)c4cc5ccccc5cc4OC)ccc3o2)cc1", "survival": "11% (active)"},
      {"smiles": "Cc1ccc(NS(=O)(=O)c2ccc(-c3cc(C)no3)cc2)c(Br)c1", "survival": "75%"},
      {"smiles": "Cc1ccc(NC(=O)Cn2ncn3c(cc4ccccc43)c2=O)c(C)c1", "survival": "45% (active)"},
      {"smiles": "Cc1ccnc(NCc2cccc3ccccc23)c1", "survival": "93%"},
      {"smiles": "Cc1cc(C)c(NC(=O)Cn2nnc(C(=O)NCc3cccs3)c2N)c(C)c1", "survival": "91%"},
      {"smiles": "CCOc1ccc(-c2n[nH]c3c2C(c2ccccc2OC)N(c2ccc(Br)cc2)C3=O)cc1", "note": "(stereo not given)", "survival": "69%"},
      {"smiles": "CCCN1CCc2nc(N3CCN(c4ncccn4)CC3)ncc2C1", "survival": "75%"},
      {"smiles": "COC(=O)c1ccccc1NC(=O)c1cnc(Nc2ccc(OC)cc2)c2ccccc12", "survival": "61%"},
      {"smiles": "CCOCCCN(Cc1ccco1)S(=O)(=O)c1cc2c(cc1C)NC(=O)CO2", "survival": "64%"},
      {"smiles": "O=C(Cn1ncc2c3ccccc3n(Cc3ccccc3)c2c1=O)N1CCCCCC1", "survival": "82%"},
      {"smiles": "COc1ccccc1NC(=O)CN(c1cc(C)cc(C)c1)S(=O)(=O)c1c(C)[nH]c(=O)[nH]c1=O", "survival": "118%"},
      {"smiles": "Cc1csc(N(C)C(=O)CSc2nnc(COc3cccc4ccccc34)o2)n1", "survival": "56%"},
      {"smiles": "COc1ccc(NC(=O)/C(C#N)=C/c2ccc(OCc3cc(=O)n4nc(C)sc4n3)cc2)cc1", "survival": "61%"},
      {"smiles": "CC(C)(C)c1cc(CN2CCOCC2)c(C(=O)O)o1", "survival": "92%"},
      {"smiles": "Cc1ccc(C)c(NC(=O)Cn2cc(C(=O)c3ccco3)c3ccccc32)c1", "survival": "64%"},
      {"smiles": "Cc1cccc(OCCn2c(SCC(N)=O)nc3ccccc32)c1", "survival": "121%"},
      {"smiles": "Cc1ccc(-c2cn3nc(N4CCCC(C(=O)NCc5ccc(F)cc5)C4)sc3n2)cc1", "note": "(stereo not given)", "survival": "86%"}
    ]}
  ]
}
